Of roughly 7,900 targets only a part is listed; those with a hit were picked by preference. About 0.6% of all pairs of compound and target were hits.
Compound: CC(C)(C)Cn1c(N)nc2ccc(-c3[nH]c(C(C)(C)C)nc3-c3ccc(F)cc3)nc21 [ralimetinib]
Assay: log2 fold change, soluble protein after heating vs DMSO (PISA); higher = thermal stabilisation; K562 cells, 10 uM, 30 min; active = over 0.2 and 3.5 SD of the protein, either way, in both replicates (recomputed)
How it was run: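 Soluble protein was quantified by TMTpro 16plex LC-MS/MS after channel sums were equalised. It was obtained as the supernatant after 21,000xg for 90 min from pooled aliquots of K562 cells (2×10^6 cells/mL, 10 μM compound, 30 min) heated for 3 min across 48°C-58°C and extracted in PBS with 0.5% NP-40 at 4°C. Thermal stability values are relative to control samples and come from duplicates. They are given as log2 fold changes.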

UniProt P51151, sequence (P51151 whole entry, looked up): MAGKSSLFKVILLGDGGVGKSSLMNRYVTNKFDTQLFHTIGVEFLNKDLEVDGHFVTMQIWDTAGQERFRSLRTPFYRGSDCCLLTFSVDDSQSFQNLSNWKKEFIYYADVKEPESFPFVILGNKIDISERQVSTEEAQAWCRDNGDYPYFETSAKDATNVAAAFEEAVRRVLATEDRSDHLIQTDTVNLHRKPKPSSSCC
UniProt O94979, sequence (O94979 whole entry, looked up): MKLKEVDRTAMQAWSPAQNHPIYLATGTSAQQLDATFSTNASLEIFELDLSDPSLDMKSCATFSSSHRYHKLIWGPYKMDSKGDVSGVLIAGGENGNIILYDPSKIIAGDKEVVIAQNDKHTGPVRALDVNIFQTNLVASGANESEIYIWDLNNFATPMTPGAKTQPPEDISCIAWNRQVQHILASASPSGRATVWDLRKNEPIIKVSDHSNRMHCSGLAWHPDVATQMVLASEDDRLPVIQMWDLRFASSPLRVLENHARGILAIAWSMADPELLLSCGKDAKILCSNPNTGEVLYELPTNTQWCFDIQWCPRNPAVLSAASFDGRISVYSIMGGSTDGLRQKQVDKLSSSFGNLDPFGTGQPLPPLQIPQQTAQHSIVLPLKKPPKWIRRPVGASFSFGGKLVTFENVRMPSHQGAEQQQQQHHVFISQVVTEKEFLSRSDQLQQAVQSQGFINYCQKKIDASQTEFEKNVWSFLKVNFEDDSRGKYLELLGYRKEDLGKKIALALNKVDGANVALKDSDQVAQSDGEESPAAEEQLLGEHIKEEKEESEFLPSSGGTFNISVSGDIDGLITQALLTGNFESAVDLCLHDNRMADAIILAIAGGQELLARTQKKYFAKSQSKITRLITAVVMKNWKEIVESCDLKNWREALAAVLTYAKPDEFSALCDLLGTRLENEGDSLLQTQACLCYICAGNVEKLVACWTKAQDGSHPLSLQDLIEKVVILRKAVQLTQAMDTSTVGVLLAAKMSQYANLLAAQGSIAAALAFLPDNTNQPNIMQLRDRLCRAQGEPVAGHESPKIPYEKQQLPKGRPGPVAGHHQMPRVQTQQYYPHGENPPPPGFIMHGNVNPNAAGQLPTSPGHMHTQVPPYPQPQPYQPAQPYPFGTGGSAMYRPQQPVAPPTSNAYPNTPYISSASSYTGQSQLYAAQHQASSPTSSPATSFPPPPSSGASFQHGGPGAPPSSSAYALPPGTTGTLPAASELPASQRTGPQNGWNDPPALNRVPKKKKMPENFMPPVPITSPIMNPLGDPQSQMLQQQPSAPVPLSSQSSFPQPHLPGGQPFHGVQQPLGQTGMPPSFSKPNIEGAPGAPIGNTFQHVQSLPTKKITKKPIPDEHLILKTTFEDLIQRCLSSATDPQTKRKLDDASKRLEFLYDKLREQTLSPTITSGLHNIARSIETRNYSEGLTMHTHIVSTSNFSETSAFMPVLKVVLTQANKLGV
UniProt Q8WXD2, sequence (Q8WXD2 whole entry, looked up): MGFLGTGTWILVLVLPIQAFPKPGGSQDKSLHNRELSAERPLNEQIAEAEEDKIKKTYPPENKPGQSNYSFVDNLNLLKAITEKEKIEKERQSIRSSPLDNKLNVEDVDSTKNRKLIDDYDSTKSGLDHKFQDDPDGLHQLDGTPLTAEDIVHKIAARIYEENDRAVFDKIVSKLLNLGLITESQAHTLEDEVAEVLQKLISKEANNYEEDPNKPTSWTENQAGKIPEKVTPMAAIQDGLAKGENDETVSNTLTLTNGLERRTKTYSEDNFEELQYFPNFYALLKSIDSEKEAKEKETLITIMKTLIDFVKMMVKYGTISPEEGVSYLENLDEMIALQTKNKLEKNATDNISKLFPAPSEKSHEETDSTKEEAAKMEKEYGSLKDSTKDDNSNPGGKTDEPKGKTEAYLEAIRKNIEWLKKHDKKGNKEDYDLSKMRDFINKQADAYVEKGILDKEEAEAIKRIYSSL
UniProt O00560, sequence (O00560 whole entry, looked up): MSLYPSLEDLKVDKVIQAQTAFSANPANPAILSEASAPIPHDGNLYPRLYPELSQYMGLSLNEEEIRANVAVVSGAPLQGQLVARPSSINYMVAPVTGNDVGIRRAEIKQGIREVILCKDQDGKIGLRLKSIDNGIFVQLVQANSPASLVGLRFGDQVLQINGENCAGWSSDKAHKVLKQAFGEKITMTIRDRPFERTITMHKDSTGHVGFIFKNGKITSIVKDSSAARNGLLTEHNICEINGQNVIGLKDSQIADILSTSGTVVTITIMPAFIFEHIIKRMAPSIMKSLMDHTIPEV
UniProt Q9P2N5, sequence (Q9P2N5 whole entry, looked up): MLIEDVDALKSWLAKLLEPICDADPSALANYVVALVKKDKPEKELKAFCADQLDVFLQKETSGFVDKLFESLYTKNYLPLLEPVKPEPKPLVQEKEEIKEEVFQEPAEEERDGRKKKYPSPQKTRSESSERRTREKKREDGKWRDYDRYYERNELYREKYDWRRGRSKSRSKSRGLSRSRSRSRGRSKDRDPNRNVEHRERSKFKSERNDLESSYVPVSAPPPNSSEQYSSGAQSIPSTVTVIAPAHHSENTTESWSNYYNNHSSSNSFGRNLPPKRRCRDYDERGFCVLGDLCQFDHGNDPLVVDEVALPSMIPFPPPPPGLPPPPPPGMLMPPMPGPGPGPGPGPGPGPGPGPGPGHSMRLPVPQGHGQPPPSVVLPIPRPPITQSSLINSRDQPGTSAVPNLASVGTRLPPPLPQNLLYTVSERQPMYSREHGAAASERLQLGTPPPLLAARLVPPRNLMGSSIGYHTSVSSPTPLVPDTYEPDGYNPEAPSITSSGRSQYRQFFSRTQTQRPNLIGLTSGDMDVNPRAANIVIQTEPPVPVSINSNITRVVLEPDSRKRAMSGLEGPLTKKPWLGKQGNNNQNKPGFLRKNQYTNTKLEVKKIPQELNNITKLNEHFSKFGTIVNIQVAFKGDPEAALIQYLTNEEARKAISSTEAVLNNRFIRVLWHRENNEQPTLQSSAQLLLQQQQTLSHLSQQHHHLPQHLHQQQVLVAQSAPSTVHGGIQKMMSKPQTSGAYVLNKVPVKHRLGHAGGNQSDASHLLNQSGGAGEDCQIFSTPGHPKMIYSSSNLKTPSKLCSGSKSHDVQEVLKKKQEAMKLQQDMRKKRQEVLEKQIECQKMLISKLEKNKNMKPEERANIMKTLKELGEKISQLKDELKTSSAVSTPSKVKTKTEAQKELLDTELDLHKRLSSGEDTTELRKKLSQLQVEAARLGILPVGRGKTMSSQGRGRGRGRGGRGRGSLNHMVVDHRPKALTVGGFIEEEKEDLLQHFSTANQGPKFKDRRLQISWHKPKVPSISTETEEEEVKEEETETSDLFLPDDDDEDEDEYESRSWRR
UniProt Q01196, sequence (Q01196 whole entry, looked up): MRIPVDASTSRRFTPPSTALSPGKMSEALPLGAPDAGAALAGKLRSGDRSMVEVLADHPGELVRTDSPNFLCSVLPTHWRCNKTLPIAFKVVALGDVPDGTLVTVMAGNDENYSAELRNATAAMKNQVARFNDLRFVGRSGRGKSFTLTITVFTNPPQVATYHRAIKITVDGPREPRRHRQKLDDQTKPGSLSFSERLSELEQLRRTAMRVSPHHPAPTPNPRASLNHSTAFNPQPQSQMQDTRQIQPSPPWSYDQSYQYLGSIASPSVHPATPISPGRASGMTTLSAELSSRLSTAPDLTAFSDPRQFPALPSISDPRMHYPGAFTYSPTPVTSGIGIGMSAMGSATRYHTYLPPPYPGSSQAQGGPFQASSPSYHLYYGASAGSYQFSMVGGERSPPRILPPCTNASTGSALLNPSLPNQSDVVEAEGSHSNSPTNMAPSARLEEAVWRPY
UniProt Q8N5L8, sequence (Q8N5L8 whole entry, looked up): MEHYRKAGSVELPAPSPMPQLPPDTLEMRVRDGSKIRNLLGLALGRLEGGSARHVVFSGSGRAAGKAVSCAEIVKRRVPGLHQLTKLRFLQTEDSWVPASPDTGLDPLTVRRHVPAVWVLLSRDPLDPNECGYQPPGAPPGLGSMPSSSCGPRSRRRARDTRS
UniProt Q92930, sequence (Q92930 whole entry, looked up): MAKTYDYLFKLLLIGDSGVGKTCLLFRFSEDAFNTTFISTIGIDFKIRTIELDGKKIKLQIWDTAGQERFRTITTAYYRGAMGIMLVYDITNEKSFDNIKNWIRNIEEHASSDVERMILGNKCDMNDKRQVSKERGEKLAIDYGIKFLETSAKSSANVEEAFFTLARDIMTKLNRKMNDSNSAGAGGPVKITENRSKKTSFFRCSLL
UniProt Q8NBX0, sequence (Q8NBX0 whole entry, looked up): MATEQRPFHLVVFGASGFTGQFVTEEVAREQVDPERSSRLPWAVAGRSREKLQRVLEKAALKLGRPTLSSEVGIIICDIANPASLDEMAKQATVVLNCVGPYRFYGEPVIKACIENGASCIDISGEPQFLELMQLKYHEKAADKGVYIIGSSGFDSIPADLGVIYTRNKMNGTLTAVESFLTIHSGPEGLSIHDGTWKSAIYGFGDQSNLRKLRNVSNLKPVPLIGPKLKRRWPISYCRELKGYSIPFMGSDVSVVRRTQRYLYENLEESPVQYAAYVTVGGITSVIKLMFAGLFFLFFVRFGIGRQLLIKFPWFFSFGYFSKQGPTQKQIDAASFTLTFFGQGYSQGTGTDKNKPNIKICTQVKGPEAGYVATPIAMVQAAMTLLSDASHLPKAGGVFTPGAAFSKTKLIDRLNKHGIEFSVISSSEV
UniProt P58004, sequence (P58004 whole entry, looked up): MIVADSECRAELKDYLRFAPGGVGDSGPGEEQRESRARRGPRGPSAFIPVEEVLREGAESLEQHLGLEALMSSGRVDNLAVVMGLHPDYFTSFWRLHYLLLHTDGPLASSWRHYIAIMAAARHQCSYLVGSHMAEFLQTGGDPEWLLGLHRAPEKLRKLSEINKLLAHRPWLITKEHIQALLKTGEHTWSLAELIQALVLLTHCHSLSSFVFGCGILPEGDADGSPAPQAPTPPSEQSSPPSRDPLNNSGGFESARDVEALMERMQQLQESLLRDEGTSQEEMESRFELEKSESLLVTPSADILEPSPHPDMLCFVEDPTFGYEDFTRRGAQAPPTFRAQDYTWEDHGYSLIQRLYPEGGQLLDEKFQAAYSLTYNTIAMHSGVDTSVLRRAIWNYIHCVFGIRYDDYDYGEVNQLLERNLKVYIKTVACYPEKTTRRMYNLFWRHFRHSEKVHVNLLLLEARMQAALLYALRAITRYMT

log2 fold change, inactive:
RPS12 (UniProt P25398) 0.043, RUNX1 isoform 8 (UniProt Q01196) -0.043, RAB9A (UniProt P51151) -0.001, RPS9 (UniProt P46781) 0.125, SCG3 (UniProt Q8WXD2) 0.061, RNPEP (UniProt Q9H4A4) 0.011, SCCPDH (UniProt Q8NBX0) 0.059, RABGGTA (UniProt Q92696) -0.038, RRAGB (UniProt Q5VZM2) 0.002, RPS21 (UniProt P63220) -0.014, RPP25L (UniProt Q8N5L8) 0.049, SCAF11 (UniProt Q99590) 0.166, RGS10 (UniProt O43665) 0.026, RPL38 (UniProt P63173) 0.043, RNF167 (UniProt Q9H6Y7) -0.018, SESN2 (UniProt P58004) 0.21, SEC31A (UniProt O94979) 0.028, RBM27 (UniProt Q9P2N5) -0.045, RAVER1 (UniProt E9PAU2) 0.082, ROCK1 (UniProt Q13464) 0.031, SDCBP (UniProt O00560) -0.036, RMC1 (UniProt Q96DM3) -0.025, REL (UniProt Q04864) 0.037, RAB8B (UniProt Q92930) -0.001

— the supplement of paper PMC10849652
